These results are taken from PubChem BioAssay AID743395 (Broad Institute, 2014).

About 480 (40%) of roughly 1,200 compounds were called active. So high a share suggests a set chosen from earlier hits. These entries were drawn from the full list. Measured potencies and affinities stand elsewhere. A number with no mark means an inactive call. No rule for the calls is given here.

The nature of the test: viability loss in human hepatoma cells – cell-based, CellTiter-Glo luminescence, cherry-pick, set 2, cytotoxicity control, dose response (AID 743395).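 Also: 0% = neutral control wells and -100% = positive control wells.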 Conditions: HepG2 viability, CellTiter-Glo ATP luminescence, 72 h; series mostly up to 26 µM; activity change, negative = cytotoxicity: at the top concentration. Background: Cellular ATP, detected with luciferase, serves as a proxy for viable cell number.
`O=C(Cc1ccsc1)OCC(=O)c1ccccc1`: the “activity change, negative = cytotoxicity” value is -3.91%. As for `CN[C@H]1CCc2cc(OC)c(OC)c(OC)c2-c2ccc(N(C)CC(OC)OC)c(=O)cc21`, the “activity change, negative = cytotoxicity” value is -9.88%. With `COc1c(O[C@@H]2O[C@H](CO)[C@@H](O)[C@H](O)[C@H]2O)cc2c(c1OC)-c1ccc(SC)c(=O)cc1C(NC(C)=O)CC2` (stereo not given in full), the “activity change, negative = cytotoxicity” value is 4.6%. For the molecule `CCN(CC)c1ccc2c(cc1=O)[C@@H](NC)CCc1cc(OC)c(OC)c(OC)c1-2`, the “activity change, negative = cytotoxicity” value was -9.08%. Turning to `CO[C@H]1CN(C)C(=O)c2cc(NC(C)=O)ccc2OC[C@H](C)N(C(=O)c2ccncc2)C[C@H]1C`, the “activity change, negative = cytotoxicity” value is -5.17%. As to `CCOC(=O)CSC1=C(C#N)C(c2ccc(C)s2)CC(=O)N1` (stereo not given), the “activity change, negative = cytotoxicity” value was -40.3%. For the molecule `CN(C(=O)c1ccccc1OC1CCN(S(C)(=O)=O)CC1)C1CCOC1` (stereo not given), the “activity change, negative = cytotoxicity” value is -1.38%.

For the molecule `COCCOC(=O)c1[nH]c2c(c1C)C(=O)CC(c1cccs1)C2` (stereo not given), the “activity change, negative = cytotoxicity” value was -10.6%. `Nc1ccn([C@@H]2O[C@H](C(=O)NCC(F)(F)F)[C@@H](O)[C@H]2O)c(=O)n1`: the “activity change, negative = cytotoxicity” value is -8.42%. In the case of `O=C1C=CN(C2OC(CO)C(O)C2O)C(=O)C1` (stereo not given), the “activity change, negative = cytotoxicity” value is -15.5%. Take `Nc1ccn([C@H]2C[C@H](O)[C@@H](CO)O2)c(=O)n1`: the “activity change, negative = cytotoxicity” value was 1.56%.

Take `Cc1ccc(C(=O)OCC(=O)NCc2cc(C)c(O)c(C)c2)cc1S(=O)(=O)N1CCCCC1`: the “activity change, negative = cytotoxicity” value was 6.09%.

For `CC(OC(=O)CCCC(=O)Nc1ccc(F)cc1)C(=O)c1ccccc1` (stereo not given), the “activity change, negative = cytotoxicity” value was 10.3%. Consider `CC1Cc2ccccc2N1S(=O)(=O)c1cccc(C(=O)N2CCN(c3ncccn3)CC2)c1` (stereo not given), for which the “activity change, negative = cytotoxicity” value is -22.5%. Turning to `COc1ccccc1N1CCN(C(CNS(=O)(=O)c2cccs2)c2cccnc2)CC1` (stereo not given), the “activity change, negative = cytotoxicity” value was -8.06%. For the molecule `CN(C[C@H](Cc1ccccc1)N(C[C@H](Cc1ccccc1)N(CCC(C)(C)C)N=O)N=O)N=O`, the “activity change, negative = cytotoxicity” value is -0.701%. For the molecule `O=C1c2cccc3c(O)ccc(c23)C(=O)N1c1ccc(Cl)cc1`, the “activity change, negative = cytotoxicity” value was -9.52%. With `N#CC1=C(N)OC2=C(CCc3ccccc32)C1c1ccccc1Cl` (stereo not given), the “activity change, negative = cytotoxicity” value is 3.32%.

As for `COc1nc(N)nc(NC(=O)c2cccs2)c1N=O`, the “activity change, negative = cytotoxicity” value is -14.8%. Consider `Cc1ccc(Cc2c(-c3ccc(C)cc3)nc3c(C)cc(Br)cn23)cc1`, for which the “activity change, negative = cytotoxicity” value is -4.39%.

Consider `CC(C)(C)NC(=O)c1cccc2c1-c1ccccc1C2=O`, for which the “activity change, negative = cytotoxicity” value was -12.1% [at 8 µM]. Take `CC1=C(C(=O)NC2CCCCC2C)C2(CCC(C)CC2)OC1=O` (stereo not given): the “activity change, negative = cytotoxicity” value was -13%. With `COc1ccc(C(C#N)CC(=O)c2ccc3c(c2)OCO3)cc1OC` (stereo not given) the figure was -3.73%; with `Cc1cc(Br)cn2c(Cc3ccsc3)c(-c3ccc(F)cc3)nc12`, 0.336%; with `Cc1cccc(OCC(=O)NNC(=O)c2ccc3nc[nH]c3c2)c1`, -11.2%.

As for `COc1ccc(C(=O)Nc2ccc(NC(=O)c3cccc(F)c3)cn2)cc1`, the “activity change, negative = cytotoxicity” value was -8.34%.

Regarding `COc1ccc(C(=O)OCc2nc(N)nc(Nc3ccccc3C)n2)cc1OC`, the “activity change, negative = cytotoxicity” value was -13.4%. As for `COc1ccc(NC(=O)c2ccc(OCC3CCCO3)cc2)cc1OC` (stereo not given), the “activity change, negative = cytotoxicity” value was 0.664%. In the case of `CC(OC(=O)c1ccc(Cl)nc1)C(=O)NC(C)(C)C` (stereo not given), the “activity change, negative = cytotoxicity” value is -2.04%. In the case of `NS(=O)(=O)c1cc(C2(O)NC(=O)c3ccccc32)ccc1Cl` (stereo not given), the “activity change, negative = cytotoxicity” value was -3.58%.

For the molecule `CCNC(=O)C[C@@H]1C=C[C@@H](NC(=O)NC2CCCCC2)[C@H](CO)O1`, the “activity change, negative = cytotoxicity” value was -3.27%.

As to `O=C(CSC1=NCCN1)Nc1cccc([N+](=O)[O-])c1`, the “activity change, negative = cytotoxicity” value is -21.5%.

For `COc1ccc([C@@H]2[C@@H]3C(=O)N(C(C)(C)C)C(=O)[C@@H]3[C@]3(Cc4ccccc4)C(=O)N(c4ccc(C(F)(F)F)cc4)C(=O)N23)cc1`, the “activity change, negative = cytotoxicity” value was -20.1%.

`CCc1ccccc1N(C)S(=O)(=O)c1ccc(-c2cc(C)no2)s1`: the “activity change, negative = cytotoxicity” value was -15%.

In the case of `Cc1ccc(OCCC(=O)NNC(=O)c2ccc(Br)cc2)cc1`, the “activity change, negative = cytotoxicity” value is -3.58%. `O=C(NCCCN1CCOCC1)c1sc2cc(Cl)ccc2c1Cl`: the “activity change, negative = cytotoxicity” value is -1.96%. On to `CN(C)CCCN1c2ccccc2Sc2ccccc21`, for which the “activity change, negative = cytotoxicity” value is -24.3%. Regarding `O=C(NCCCN1CCOCC1)c1cc(S(=O)(=O)N2CCOCC2)c(Cl)cc1Cl`, the “activity change, negative = cytotoxicity” value was -1.37%. As to `COC(=O)C1CC23C=CCN4CCC5(c6ccccc6NC15C2C)C43` (stereo not given), the “activity change, negative = cytotoxicity” value was -14.9%.

Take `COc1ccccc1NC(=O)C(=O)NCC(c1ccco1)N1CCc2ccccc21` (stereo not given): the “activity change, negative = cytotoxicity” value was 6.66%. The result for `COc1ccc(C(=O)NCC(c2ccco2)N2CCc3ccccc32)cc1` (stereo not given) reads -17.2%. Turning to `CCCc1nc(SC2CCCC2)c2c(=O)n(C)c(=O)n(C)c2n1`, the “activity change, negative = cytotoxicity” value was -17.4%.

Turning to `COc1cc(OC)cc(C(=O)N2CC(=O)Nc3ccccc32)c1`, the “activity change, negative = cytotoxicity” value was -14%. The result for `COc1ccc(NCC(=O)n2c(C)c(C)c3ccccc32)cc1` reads -2.65%; that for `COc1ccc(/C=C2/CCCc3ccccc3C2=O)cc1`, -22.7%; that for `COC(=O)c1cn(C(=O)c2ccc(C)cc2C)c2ccccc12`, -20.2%.

Consider `O=C(NCc1cccnc1)c1cc(C2CCCCN2C(=O)CCCc2ccccc2)on1` (stereo not given), for which the “activity change, negative = cytotoxicity” value is -5.42%. For `CCCOCCOC(=O)c1[nH]c2c(c1C)C(=O)CC(c1cc(OC)ccc1OC)C2` (stereo not given), the “activity change, negative = cytotoxicity” value was 1.47%. As to `Cc1ccc(C)c(NC(=O)CCC(=O)N/N=C/c2cc([N+](=O)[O-])ccc2O)c1`, the “activity change, negative = cytotoxicity” value is -10.3%.

Take `COc1ccccc1/C=N/NC(=O)c1cc2c(OC)c(OC)ccc2[nH]1`: the “activity change, negative = cytotoxicity” value was -8.24%.
